Source: PubChem BioAssay (NCATS)
Where “and” joins values, the source holds several entries; their conditions need not be identical. Equal values may be shown once. Inconclusive results are not listed. Calls of active or inactive are those of the source. Calls follow the shape of the dose curve; as a rule, active = well fitted curve in the direction sought with a large enough effect; inconclusive = small, poorly fitted or top-dose-only effect, or another doubt; inactive = no such curve, though single readings can be large; an effect the other way counts as inactive or inconclusive.

Tests used:
[1] = qHTS assay for measurement of the activity of small molecule inhibitors on Zika virus induced Caspase-3 activity in human astrocytoma cells (AID 1224859)
Summary of the method: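 Luminescence read-out (Caspase-Glo 3/7, 30 min RT) of caspase activity in SNB-19 cells infected 6 h with ZIKV, 2 FFU/cell, after 1 h compound pretreatment; % inhibition from induction normalised to uninfected (0%) and infected (100%) wells.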

[2] = qHTS Screen of the MIPE 4.0 Collection Against Ewings Sarcoma (RDES) (AID 1259252); also: nearly all actives have a fitted effect of over 35% in size; also: potency is read from the fitted curve at half-maximal effect
Summary of the method: (§1)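 Log-phase cells in RPMI with 5% FBS attached for 4 h, then received compounds as a titration for 48 h at 37C, 5% CO2. Viability was read by CellTiter-Glo luminescence and normalized to DMSO and no-cell wells.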

[3] = qHTS Screen of the MIPE 4.0 Collection Against Ewings Sarcoma (TC71) (AID 1259253); also: nearly all actives have a fitted effect of over 40% in size; also: potency is read from the fitted curve at half-maximal effect
Summary of the method: as §1

[4] = qHTS Screen of the MIPE 4.0 Collection Against Ewings Sarcoma (EW8) (AID 1259255); also: nearly all actives have a fitted effect of over 35% in size; also: potency is read from the fitted curve at half-maximal effect
Summary of the method: as §1

[5] = qHTS Screen of the MIPE 4.0 Collection Against Ewings Sarcoma (TC32) (AID 1259256); also: nearly all actives have a fitted effect of over 45% in size; also: potency is read from the fitted curve at half-maximal effect
Summary of the method: as §1

[6] = qHTS assay to identify small molecule inhibitors of chordoma cells - UCH-1 (AID 1259355); also: nearly all actives have a fitted effect of over 55% in size
Summary of the method: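 Screening used approved and investigational drugs in 15-point titration against 800 seeded cells per well. A fixed combination of auranofin with camptothecin, doxorubicin, rubitecan and topotecan followed compound addition, and growth was scored by CellTiter-Glo after 48hr.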

[7] = P-glycoprotein substrates identified in KB-8-5-11 adenocarcinoma cell line, qHTS therapeutic library screen (AID 1346987); also: nearly all actives have a fitted effect of over 65% in size; also: potency is read from the fitted curve at half-maximal effect
Summary of the method: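 In this qHTS, P-gp-rich KB-8-5-11 cells received library compounds across a concentration range. Viability was quantified by luminescence after 72 h at 37 degree C.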

[8] = NS1 protein of Zika virus - qHTS assay to identify small molecule inhibitors in human HEK 293 cells (AID 1347053); also: nearly all actives have a fitted effect of over 55% in size; also: potency is read from the fitted curve at half-maximal effect
Summary of the method: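 Compound-treated (1 h pre-infection) HEK 293 cells infected with ZIKV MR766, MOI = 0.5; after 24 h at 37 C, NS1 read by TR-FRET; data normalized to uninfected and infected controls.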

[9] = Identifying Small Molecule Inhibitors of Pancreatic Cancer Stem Cells (A2780, Spheroid) (AID 1259357); details: Potency: A2780 spheroid viability; also: potency is read from the fitted curve at half-maximal effect;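 also: spheroids pre-formed over 14 days in stem cell medium on hydrogel; compound exposure lasted 48 h before the ATP luminescence read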
Summary of the method: (§2)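 Viability is scored by CellTiter-Glo luminescence 48 h after dosing, expressed as percent activity against vehicle and no-cell references. Spheroid formats rely on cells cultured 14 days in stem cell media beforehand.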

[10] = Identifying Small Molecule Inhibitors of Pancreatic Cancer Stem Cells (SN12C, Adherent) (AID 1259358);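 also: potency is read from the fitted curve at half-maximal effect; cell survival measured after 48 h of compound exposure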
Summary of the method: (§3)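 Spheroids grown 14 days in stem cell media on hydrogel-coated nonadherent plates; 2D lines seeded directly. Compounds added after 4 h attachment, 48 h at 37C, 5% CO2; CellTiter-Glo luminescence normalized to DMSO (no inhibition) and no-cell wells (full inhibition).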

[11] = Identifying Small Molecule Inhibitors of Pancreatic Cancer Stem Cells (SN12C, Spheroid) (AID 1259360); details: Potency: SN12C spheroid viability; also: potency is read from the fitted curve at half-maximal effect
Summary of the method: as §2

[12] = Identifying Small Molecule Inhibitors of Pancreatic Cancer Stem Cells (A278, Adherent) (AID 1259361); also: nearly all actives have a fitted effect of over 35% in size
Summary of the method: as §3

[13] = Identifying Small Molecule Inhibitors of Pancreatic Cancer Stem Cells (Panc1, Adherent) (AID 1259362); details: Potency: viability; also: potency is read from the fitted curve at half-maximal effect
Summary of the method: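 Adherent (2D) versus sphere (3D) formats; spheres generated 14 d in SCM beforehand. Compound transferred by pin tool after 4 h, 48 h incubation, CellTiter-Glo endpoint.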

[14] = P-glycoprotein substrates identified in KB-3-1 adenocarcinoma cell line, qHTS therapeutic library screen (AID 1346986);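 also: potency is read from the fitted curve at half-maximal effect; potency is for cytotoxicity meaning loss of cell viability; nearly all actives have a fitted effect of over 60% in size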
Summary of the method: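 Viability by CellTiter-Glo after 72 h compound exposure at 37 degree C, 5% CO2. Cytotoxic call: curve class -1.1 to -2.4, maximum response >50%, AC50 < 10 uM, compared across KB-3-1 and P-gp-overexpressing KB-8-5-11.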

[15] = Identifying Small Molecule Inhibitors of Pancreatic Cancer Stem Cells (Panc1, Spheroid) (AID 1259359);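 also: potency is read from the fitted curve at half-maximal effect; compound exposure lasted 48 h before reading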
Summary of the method: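 Spheroids grown 14 days in stem cell media on nonadherent hydrogel before screening; cells attached 4 h, then compound exposure 48 h at 37C, 5% CO2. CellTiter-Glo luminescence normalized to DMSO (no inhibition) and no-cell wells (full inhibition).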

Compound | Potency [1] | Potency [2] | Potency [3] | Potency [4] | Potency [5] | Potency [6] | Potency [7] | Potency [8] | Potency [9] | Potency [10] | Potency [11] | IC50 (viability decrease) [12] | Potency [13] | Potency [14] | Potency [15]
O=C(O)CO.[NH2-].[NH2-].[Pt+2] | inactive | inactive | inactive | inactive | inactive | inactive | inactive | inactive | – | – | – | – | – | – | –
C1=CCOCc2cc(ccc2OCCN2CCCC2)Nc2nccc(n2)-c2cccc(c2)OCC1 | inactive | 5.9 µM (active) | 4.69 µM (active) | 6.62 µM (active) | 7.43 µM (active) | – | 3.32 µM (active) | 4.18 µM (active) | 3.32 µM (active) | 5260 nM (active) | inactive | 2.09 µM (active) | 1.87 µM (active) | – | –
C[C@@]12O[C@@H](C[C@]1(O)CO)n1c3ccccc3c3c4c(c5c6ccccc6n2c5c31)CNC4=O | inactive | 1.18 µM (active) | 0.59 µM (active) | 0.296 µM (active) | 0.332 µM (active) | – | 2.35 µM (active) and 1.46 µM (active) | 2.64 µM (active) | 23.5 µM (active) | – | 23.5 µM (active) | 1.66 µM (active) | – | 0.206 µM (active) | –
C=CC(=O)Nc1cc2c(Nc3ccc(F)c(Cl)c3)ncnc2cc1C#CC(C)(C)N1CCN(C)CC1 | inactive | 1.87 µM (active) | 2.64 µM (active) | 2.35 µM (active) | 1.32 µM (active) | – | 16.4 µM (active) | 13.2 µM (active) | 16.6 µM (active) | – | 6.62 µM (active) | 6.62 µM (active) | 11.8 µM (active) | 9.2 µM (active) | 5260 nM (active)
CN1CC[C@@H](c2c(O)cc(O)c3c(=O)cc(-c4ccccc4Cl)oc23)[C@@H](O)C1 | inactive | 0.148 µM (active) | 0.0743 µM (active) | 0.118 µM (active) | 0.148 µM (active) | – | 0.209 µM (active) | 0.833 µM (active) | 0.0743 µM (active) | 187 nM (active) | 0.118 µM (active) | 0.0372 µM (active) | 0.132 µM (active) | – | 132 nM (active)
Cc1cnc(-c2cnc(NCCNc3ccc(C#N)cn3)nc2-c2ccc(Cl)cc2Cl)[nH]1 | inactive | 8.33 µM (active) | 11.8 µM (active) | 16.6 µM (active) | 11.8 µM (active) | – | inactive | inactive | inactive | – | inactive | – | – | – | –
CC[C@@H]1C(=O)N(C)c2cnc(Nc3ccc(C(=O)NC4CCN(C)CC4)cc3OC)nc2N1C1CCCC1 | inactive | 0.0662 µM (active) | 0.0743 µM (active) | 0.0372 µM (active) | 0.0469 µM (active) | – | 0.418 µM (active) | 0.0332 µM (active) | inactive | – | – | 0.0132 µM (active) | 0.0093 µM (active) | – | 8.3 nM (active)
Cc1c(NC(=O)OC[C@@H]2COCCN2)cn2ncnc(Nc3ccc4c(cnn4Cc4cccc(F)c4)c3)c12 | inactive | 0.166 µM (active) | 1.05 µM (active) | 1.48 µM (active) | 0.935 µM (active) | – | – | – | – | – | – | – | – | – | –
COC(=O)C1=C(C)NC(C)=C(C(=O)OCCN2CCN(C(c3ccccc3)c3ccccc3)CC2)C1c1cccc([N+](=O)[O-])c1 (centres undefined) | inactive | inactive | inactive | inactive | inactive | – | – | – | – | – | – | – | – | – | –
Cc1ccc(C(=O)Nc2ccc(CN3CCN(C)CC3)c(C(F)(F)F)c2)cc1C#Cc1cnc2cccnn12 | inactive | 5.26 µM (active) | 4.69 µM (active) | 5.9 µM (active) | 5.9 µM (active) | – | 2.09 µM (active) and 3.66 µM (active) | 11.8 µM (active) | 14.8 µM (active) | 16600 nM (active) | 23.5 µM (active) | 5.26 µM (active) | 23.5 µM (active) | – | –
Cc1[nH]c2ccccc2c1CCNCc1ccc(C=CC(=O)NO)cc1 | inactive | 0.0935 µM (active) | 0.0833 µM (active) | 0.0935 µM (active) | 0.0469 µM (active) | – | 0.935 µM (active) | – | – | 235 nM (active) | – | 0.118 µM (active) | 0.148 µM (active) | – | 590 nM (active)
C[C@@H]1COC(Nc2ccc3ncnc(Nc4ccc(OCc5nccs5)c(Cl)c4)c3c2)=N1 | inactive | 2.64 µM (active) | 3.72 µM (active) | 20.9 µM (active) | 10.5 µM (active) | – | – | – | – | – | – | – | – | – | –
CCOc1cc2ncc(C#N)c(Nc3ccc(F)c(Cl)c3)c2cc1NC(=O)C=CCN(C)C | inactive | 0.105 µM (active) | 0.132 µM (active) | 0.132 µM (active) | 0.132 µM (active) | – | 10.5 µM (active) | inactive | – | 209 nM (active) | 1.48 µM (active) | 20.9 µM (active) | 18.7 µM (active) | – | 16600 nM (active)
N#CCNC(=O)c1ccc(-c2ccnc(Nc3ccc(N4CCOCC4)cc3)n2)cc1 | inactive | 11.8 µM (active) | 4.69 µM (active) | 13.2 µM (active) | 16.6 µM (active) | – | – | – | 20.9 µM (active) | – | – | 13.2 µM (active) | – | 3.66 µM (active) | –
